Assay outcomes as filed in PubChem BioAssay.
Hits are enriched below; roughly 2.8% of the tested compounds scored in any of these assays.
Peg3 prom inh-1: reduces Peg3 promoter-driven luciferase expression in HeLa. HeLa PEG-Prom luciferase reporter, luminescence, overnight. inhibition, % at 20 µM. hit rate 1.7% among 360,000;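 active = inhibition of at least 50% at 20 µM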
Shn3 inh set2: inhibitors of Schnurri-3 3'UTR reporter in osteoblasts; Clone20 osteoblast Shn3 3'UTR firefly luciferase, 24 h; inhibition, % at 12.5 µM; hit rate 0.52% among 360,000;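 active = mean inhibition of at least 75% with every replicate also reaching 75%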
HIF-2a inh: HIF-2a inhibition; inhibition, % at 18.8 µM; hit rate 0.72% among 360,000; 786-0 RCC cells HIF-2a reporter, luciferase luminescence, overnight; AID 624352;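 active = inhibition of the luminescence signal of 40% or more relative to plate controls, in a single-dose primary screen at 18.75 µM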
EBV LMP1 NFkB: inhibitors of Epstein-Barr LMP1-induced NF-kappaB reporter | hit rate 0.69% among 350,000 | AID 504558 | inhibition, % at 12.5 µM | LMP1-induced NF-kappaB luciferase reporter cells, luminescence; in the data active = inhibition above about 41%
PAX8 reporter: PAX8 transcriptional activity inhibition. inhibition, % at 12.6 µM. RMG-I TPO-luciferase reporter, SteadyGlo, 24 h. hit rate 1.2% among 360,000;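 active = mean replicate inhibition at least 60% with every replicate also reaching 60%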;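 note: luciferase light reporting Pax8 driven TPO promoter activity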
MITF TRPM1 inh: MITF TRPM1 promoter inhibition in SK-MEL-5 cells; SK-MEL-5 TRPM1 promoter luciferase, 24 h; inhibition, % at 12.5 µM; hit rate 0.83% among 330,000; AID 488899;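 active = mean inhibition across replicates of 60% or more, whatever share of single replicates reaches that level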
Peg3 prom inh-2: confirmation of Peg3 promoter inhibitors. hit rate 84% among 1,300. shares compounds with Peg3 prom inh-1. HeLa PEG-Prom luciferase reporter, luminescence, overnight. AID 602417. inhibition, % at 20 µM;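 active = at 20 µM dose, 40% or more inhibition averaged across four replicates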
Hits are given with their value; – = inactive; · = no result shown.

SMILES | Peg3 prom inh-1 | Shn3 inh set2 | HIF-2a inh | EBV LMP1 NFkB | PAX8 reporter | MITF TRPM1 inh | Peg3 prom inh-2
Cc1ccc(C2(CCNCc3ccc(N(C)C)cc3)CCOC(C(C)C)C2)cc1 (stereo not given) | 56 | – | – | – | – | – | 63
NC(=O)c1nsc(C(=O)N(c2ccccc2F)C(C(=O)NCc2ccccc2)c2ccc(O)cc2)c1N (stereo not given) | 75 | – | – | – | – | – | 57
CC(C)(C)[S@](=O)N1Cc2cc(C(=O)NC3CCCCC3)nc(-c3cccc(Br)c3)c2[C@@H]1CCO | · | · | · | · | – | · | ·
Cc1cc(OCC(=O)NC(C)C)ccc1Cl | – | – | – | – | – | – | ·
CCCC(=O)Nc1ccc2c(c1)C(=O)N(C)[C@H]1CC[C@H](CC(=O)NCC3CC3)O[C@@H]1CO2 | · | · | · | · | – | · | ·
Cn1c(=O)[nH]c(=O)c2c1nc(N1CCCCC1)n2CCSc1nc2ccccc2o1 | – | – | – | – | – | · | ·
Cc1ccc2c(c1)COc1c3ccc(C(=O)O)cc3nn1-2 | 89 | – | 83 | – | 65 | 70 | –
COc1ccc2sc(N(CCCN(C)C)C(=O)c3ccc(S(=O)(=O)N4CCCc5ccccc54)cc3)nc2c1 | 84 | – | – | – | – | 77 | 96
COc1ccccc1CNS(=O)(=O)c1cc(CN2C(=O)c3cccnc3C2=O)ccc1OC | – | – | – | – | – | – | ·
CCN1CCN(Cc2ccc(NC(=O)c3cc(NC(=O)C4=NN(c5ccccc5)C(=O)C4)cc(OC)c3)cc2C(F)(F)F)CC1 | – | – | – | – | – | – | ·
COc1ccc(CNC(=O)Nc2nc(C(N)Cc3ccc(F)cc3)cs2)cc1 (stereo not given) | 96.4 | – | – | · | – | · | 98.4
CC(C)NC(=O)Nc1ccc2c(c1)C(=O)N([C@H](C)CO)C[C@@H](C)[C@H](CN(C)C(=O)Nc1ccc(C(F)(F)F)cc1)OCCCC[C@H](C)O2 | · | · | · | · | – | · | ·
C=CC[C@@H](CC(=O)N(CCO)Cc1ccccc1)C(=O)N[C@@H](COC(=O)[C@@H](CC=C)Cc1ccc(F)cc1)Cc1ccccc1 | – | – | – | – | – | – | ·
COc1cccc(C(=O)Nc2ccc3c(c2)C(=O)N(C)C[C@@H](OC)[C@H](C)CN(CCc2ccccc2)[C@@H](C)CO3)c1 | · | · | · | · | – | · | ·
O=[N+]([O-])CC1(n2nc3ccccc3n2)CCCCC1 | 66.8 | – | – | – | · | – | –
C[C@@H]1CCCCO[C@@H](CN(C)Cc2ccc(C(=O)Nc3ccccc3N)cc2)[C@@H](C)CN([C@H](C)CO)C(=O)c2cc(NC(=O)c3ccncc3)ccc2O1 | · | · | · | · | – | · | ·
CCN(CC)CCSc1nnc2c3cc(C)ccc3n(Cc3ccccc3)c2n1 | 63.9 | – | – | · | – | · | 46.3
Cc1ccc(CC2S/C(=C(/C#N)C(=O)NCc3ccco3)N(c3ccccc3)C2=O)cc1 (stereo not given) | – | – | – | – | · | – | ·
Cc1noc(C)c1S(=O)(=O)Nc1ccc2c(c1)CC(=O)N([C@@H](C)CO)C[C@@H](C)[C@H](CN(C)C(=O)Nc1ccc(C(F)(F)F)cc1)O2 | · | · | · | · | – | · | ·
COc1ccc(C23CC4CC(CC(C4)C2)C3)cc1C(=O)NCCN(C)C | 51 | – | – | – | – | – | 75
Cc1cc(C)c(C)c(S(=O)(=O)N2CCN(C(=O)c3cc(=O)[nH]c4ccccc34)CC2)c1C | 59 | – | – | – | · | – | 58
O=C(c1ccccn1)N1C[C@@H]2[C@H](c3ccccc31)[C@H](CO)N2C(=O)C1CCCCC1 | · | · | · | · | – | · | ·
CCN(CC)c1ccc2c(C)c(Cl)c(=O)oc2c1 | – | – | – | – | – | – | ·
COc1ccc(S(=O)(=O)Nc2ccc3c(c2)C(=O)N([C@@H](C)CO)C[C@@H](C)[C@H](CN(C)S(=O)(=O)c2ccc(C)cc2)OCCCC[C@H](C)O3)cc1 | · | · | · | · | – | · | ·
Cc1ccccc1NC(=O)C(=Cc1ccc(C(=O)O)cc1)C(=O)Nc1ccccc1C | 59 | – | 42 | – | 109 | – | 50
SMILES | Peg3 prom inh-1 | Shn3 inh set2 | HIF-2a inh | EBV LMP1 NFkB | PAX8 reporter | MITF TRPM1 inh | Peg3 prom inh-2
Cc1cc(C)c2nc(N(CCCN(C)C)C(=O)c3ccc(S(=O)(=O)N4CCCCCC4)cc3)sc2c1 | 80 | – | – | – | – | – | 99
CC(Cc1cccs1)NC(=O)Nc1cccc(Cl)c1 (stereo not given) | – | – | – | – | – | – | ·
Cc1noc(C)c1NC(=O)N(C)C[C@@H]1OCCCC[C@H](C)Oc2ccc(NS(=O)(=O)c3cccs3)cc2C(=O)N([C@@H](C)CO)C[C@@H]1C | · | · | · | · | – | · | ·
C[C@H](CO)N1C[C@H](C)[C@H](CN(C)Cc2ccccn2)Oc2cc(C3=CCCCC3)ccc2S1(=O)=O | · | · | · | · | – | · | ·
COc1ccccc1NC(=O)Nc1nc(C(N)CCc2ccccc2)cs1 (stereo not given) | 88.2 | – | – | · | – | · | 95.1
CCN1C(=O)C(=Cc2cccc(OC)c2Oc2ccc([N+](=O)[O-])cc2[N+](=O)[O-])SC1=S | 108.5 | 99.1 | – | – | – | 88.2 | 72.4
CC(C)c1ccc(/C=N/NC(=O)c2nnn(-c3nonc3N)c2CN(C)C2CCCCC2)cc1 | 64.6 | – | – | – | – | – | –
Cc1ccc(-c2cn3nc(C)c(C)nc3n2)cc1 | 60 | – | – | 63 | · | 64 | 46
CCCc1ccc(C(=O)O/N=C(\N)c2ccccn2)cc1 | 108 | – | 63 | 69 | 106 | 73 | 97
O=C(N/N=C/c1cccnc1)c1cccc(Cl)c1 | – | – | – | – | – | – | ·
COC(=O)c1c(N)sc(C(=O)NCCc2ccccc2)c1C | 78 | – | 66 | 67 | 65 | 63 | 65
OC[C@H]1[C@H](c2ccc(C#CC3(O)CCCC3)cc2)[C@H]2CN(Cc3ccccc3F)CCCCN21 | · | · | · | · | – | · | ·
COc1ccc(C2c3c(ncn(CCCN4CCOCC4)c3=N)Oc3ccc4ccccc4c32)cc1OC (stereo not given) | 69 | – | – | – | – | 80 | 86
Cc1cc(C)c2c(N)c(C(=O)Nc3ncc(C)s3)sc2n1 | 101 | – | 87 | 77 | 104 | 88 | 89
CN1CCN(C(c2ccc(C(F)(F)F)cc2)c2ccc3cccnc3c2O)CC1 (stereo not given) | · | · | · | · | – | · | ·
CC(C)c1cn(CC[C@H]2CC[C@H](NS(=O)(=O)c3ccccc3)[C@H](CO)O2)nn1 | · | · | · | · | – | · | ·
Cc1ccc(S(=O)(=O)Nc2cccc3c2O[C@H](CN(C)Cc2ccc(Cl)c(Cl)c2)[C@H](C)CN([C@@H](C)CO)C3=O)cc1 | · | · | · | · | – | · | ·
CN1C(=O)c2cc(NC(=O)Nc3ccc(Cl)cc3)ccc2OC[C@H]2O[C@@H](CC(=O)O)CC[C@@H]21 | · | · | · | · | – | · | ·
CN(C)c1ccc(N=Nc2ccc(C(=O)O)cc2)cc1 | 64.8 | – | 53.8 | – | – | 66.2 | –
CCN(CC)CCN1CCN(c2cncc(-c3ccc4ccccc4c3)n2)CC1 | 71 | – | – | · | · | · | 90
COc1ccccc1C#Cc1ccc([C@H]2[C@@H](CO)N3CCCCN(CCC(F)(F)F)C[C@H]23)cc1 | · | · | · | · | – | · | ·
O=S(=O)(c1cccs1)N1CCN(c2ccnc3cc(Cl)ccc23)CC1 | 51 | – | – | – | – | – | 69
